# Compound activity: PubChem, Sanford-Burnham Center for Chemical Genomics
# CRFR2-BP antag: blocks CRF-induced signaling of the CRF-BP/CRF-R2 complex; HEK293 CRF-R2/CRF-BP, CRF-induced calcium fluorescence; inhibition, % at 11.8 µM; hit rate 0.59% among 350,000;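 active = inhibition of the ligand-induced calcium signal above about 50% at the single tested concentration, limit read from the data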
# H9c2 protect: myocardial damage modulation in H9c2 cells; AID 588492; protection from H2O2 cell death, % at 20 µM; hit rate 0.63% among 360,000; H9c2 cardiomyocytes, H2O2 injury protection, ATPLite, 2 h;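 active = compounds giving at least 50% protection of heart cells from peroxide-induced death in the single-dose screen, raw or plate-pattern-corrected value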
# CRFBP-R2 agonist: agonists of human CRF-binding protein/CRF-R2 receptor complex. HEK293 CRF-R2/CRF-BP, calcium dye fluorescence (FLIPR); percent of saturating CRF peptide response. activation, % at 13.2 µM. hit rate 0.46% among 350,000. AID 588473;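 active = activation of at least 50%, plus an integration ratio under a set limit after plate pattern correction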
# SKN-1 inh: C. elegans SKN-1 inhibition; C. elegans VP596 Pgst-4::GFP/RFP ratio, acrylamide-induced, 24 h; inhibition, % at 21.8 µM; hit rate 0.49% among 360,000;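 active = interference check ratio from 0.5 to 1.5 plus GFP to RFP signal ratio inhibition reaching or exceeding a fixed threshold, cut at about 30% in these data, passing the limit was not always enough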
# H9c2 TAG inh: inhibitors of triacylglycerol accumulation | inhibition, % at 12.5 µM | hit rate 0.66% among 230,000 | H9c2 cells, Nile Red lipid (TAG) fluorescence; cells loaded with 200 µM oleic acid | AID 651582;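 active = pattern-corrected inhibition of lipid staining of at least 50% with the nuclear-stain viability signal not falling by more than 50%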
# iPSC survival up: enhancers of human iPSC single-cell survival | AID 602274 | hit rate 0.044% among 360,000 | survival enhancement, % at 20 µM | hiPSC single-cell survival, ATPlite luminescence; 100% = ROCK inhibitor wells, 0% = DMSO; in the data active = survival enhancement above about 18%;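 note: cells exposed to compounds for 16 hours before the ATP read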
# A number is an active result; . = inactive; / = no result given. In the library only some 2.5% were active in any assay of this set; here they are far more common.
SMILES,CRFR2-BP antag,H9c2 protect,CRFBP-R2 agonist,SKN-1 inh,H9c2 TAG inh,iPSC survival up
O=C(Nc1ccc(Cl)c(C(F)(F)F)c1)c1ccco1,.,.,.,44,.,.
CC(=O)c1cccc(-c2cnc3c(NC=O)cc(-c4ccc(F)cc4)cn23)c1,/,61,/,.,.,.
Nc1c(C(=O)N2CCCCCC2)oc2ccccc12,112.5,.,.,.,/,.
COC(=O)[C@@]12C[C@@H](CC(=O)N3CCOCC3)C(=O)N(Cc3ccc4c(c3)OCO4)C1=CCC(C)(C)C2,/,/,/,.,/,/
CCCCC[C@@H]1C=C(C(=O)O)[C@H](c2ccc(Cl)c(Cl)c2)N1S(=O)(=O)c1ccc(C)cc1,.,.,.,.,.,.
CCCCNC(=O)C1(C)CCCCN1C(=O)c1c(Cl)cccc1Cl (stereo unspecified),/,.,/,.,.,.
OCc1cccc(Nc2ncnc3sc4c(c23)CCCCC4)c1,.,.,.,.,/,.
COCCCn1cc(CN2CC(N3CCN(Cc4cccc(C)c4)CC3)CS2(=O)=O)nn1 (stereo unspecified),/,/,/,.,/,.
CC(C)CC(C(=O)NCc1ccccn1)N1C(=O)c2ccccc2C1=O (stereo unspecified),.,.,.,42,.,.
Nc1nc(CCl)nc(Nc2ccc3ccccc3c2)n1,.,.,.,.,79,.
CC1CC(C)(C)N(C(=O)CN2C(=O)c3ccccc3C2=O)c2ccccc21 (stereo unspecified),.,.,114,.,/,.
Cc1ccc(S(=O)(=O)N/N=C/c2ccc(OC3CSC3)cc2)cc1,.,.,75.4,.,.,.
Cc1ccc(S(=O)(=O)N2CC3C(=O)C[C@@H](c4ccccc4)N(S(=O)(=O)c4cccc(Cl)c4)C3CC2c2ccccc2)cc1 (stereo partly specified),/,/,/,.,/,/
CC1C2=C(CC(C)(C)CC2=O)NC2=C1C(=O)CC(C)(C)C2,.,.,68,.,.,.
NC(=O)c1ccccc1OCC(=O)Nc1cccnc1Cl,.,52.6,.,.,.,.
CC(C)(C)C(=O)Nc1c2c(nn1-c1ccccc1)CSC2,.,.,.,.,/,.
O=C(NC1CCCC1)C(c1c[nH]c2ccccc12)N(C(=O)Cn1nnc(-c2ccc(Cl)cc2)n1)c1ccccc1 (stereo unspecified),.,.,.,.,77,.
Cc1c(CCOC(=O)CC23CC4CC(CC(C4)C2)C3)sc[n+]1CC(=O)c1ccccc1,.,.,.,.,.,.
CCOc1ccc2[nH]c(=O)c(CN(CCO)C(c3nnnn3C3CCCCC3)C(C)C)cc2c1 (stereo unspecified),.,103,.,.,.,.
O=C(NCc1ccco1)c1cc([N+](=O)[O-])ccc1Cl,.,.,.,.,.,.
O=C(O)C1CCN(S(=O)(=O)Cc2ccccc2)CC1,.,.,.,.,/,.
Cc1ccc(NC(=O)c2nc[nH]c2C(=O)NCCCNC(=O)c2[nH]cnc2C(=O)Nc2ccc(C)cc2)cc1,.,66.4,.,.,.,.
C=C(C)COc1ccc(-c2n[nH]c(C)c2-c2ccc(OC)c(OC)c2)c(O)c1,.,.,.,.,56.1,.
CC(C)(C)C(=O)Nc1ccccc1N1CCN(C(=O)c2ccc(Cl)cc2)CC1,.,.,.,.,.,.
O=C(N/N=C/c1cc(Cl)ccc1O)c1ccncc1,.,.,.,.,53.2,.
SMILES,CRFR2-BP antag,H9c2 protect,CRFBP-R2 agonist,SKN-1 inh,H9c2 TAG inh,iPSC survival up
O=C1c2ccccc2C(=O)c2c(O)c(O)cc(O)c21,52,.,.,.,.,.
CCOC(=O)C(CCCCOc1ccc([N+](=O)[O-])cc1)C(=O)OCC,61.6,.,.,.,/,.
O=C1c2ccccc2-c2onc3ccc(NCCCn4ccnc4)c1c23,.,/,193.5,/,/,/
O=C(CCC(=O)Nc1ccc(Br)cc1)N/N=C/c1ccccc1O,.,.,.,.,/,.
COC(=O)[C@]1(Cc2ccccc2)N[C@H](CN(C)S(=O)(=O)c2ccc(-c3ccccc3)cc2)[C@@H]2C(=O)N(C)C(=O)[C@@H]21,.,.,.,.,.,.
COC(=O)c1ccc(OCC(O)CNC2CCCC2)cc1 (stereo unspecified),.,.,.,.,.,.
COc1ccc(OC)c(C(=O)Nc2c(O)ccc3ccccc23)c1,.,.,.,.,.,.
Cc1cccc(C(=O)NC(=S)N2CCN(C(=S)NC(=O)c3cccc(C)c3)CC2)c1,50,.,.,.,/,.
Cc1ccc(N2CC(C(=O)NCc3n[nH]c(=O)c4ccccc34)CC2=O)cc1C (stereo unspecified),.,72.0,.,.,.,.
COc1ncc(-c2ccc(N3C(c4ccsc4)=Cc4ccc(F)cc4C3CC(C)=O)cc2)cn1 (stereo unspecified),/,/,/,.,/,.
CN(C)Cc1c(O)ccc2cc(-c3nc4ccccc4n3C)c(=O)oc12,.,.,.,.,.,.
COc1ccccc1-c1cc(NC=O)c2ncc(-c3cccc(C(C)=O)c3)n2c1,/,60,/,.,.,.
O=CNc1cc(-c2ccc(C(=O)NC3CC3)cc2)cn2c(-c3ccccc3)cnc12,/,72,/,.,.,.
O=S(=O)(Nc1ccc(O)c2ncccc12)c1ccccc1F,/,60,/,.,.,.
O=C(COc1ccc(F)cc1Cl)Nc1nc(-c2ccccn2)cs1,/,61,/,.,.,.
COc1cccc(C(=O)Nc2cc(C(=O)NCc3ccc(C)cc3)ccc2N2CCC3(CC2)CC(c2cccc(Br)c2)=NO3)c1,66,.,.,.,.,.
Cc1cccc2sc(N(CCCN(C)C)C(=O)c3ccc(S(=O)(=O)N4CCc5ccccc5C4)cc3)nc12,.,.,.,.,.,.
COc1ccc(C2CC(c3ccccc3)=NN2C(=O)c2cccs2)cc1 (stereo unspecified),.,.,.,37.2,/,.
COc1ccc(C(=O)COc2ccccc2C(N)=O)cc1,.,69,.,.,.,.
COC(=O)c1cc(OC)c(OC)cc1NC(=O)c1c(-c2ccccc2)noc1C,67.6,.,.,.,/,.
Cn1c(N)c(-c2ccccc2)c2ccc([N+](=O)[O-])cc2c1=O,.,.,123,.,/,.
Nc1nc2n(n1)C(c1cccs1)CC(c1ccc(F)cc1)N2 (stereo unspecified),.,.,.,.,.,.
CCOC(=O)c1cn(CC)c2cc(N3CCOCC3)c(F)cc2c1=O,.,.,.,40,.,.
CCOC(=O)[C@]12CCCC=C1N(Cc1ccccc1)C(=O)[C@H](CC(=O)NCCc1ccccc1OC)C2,/,/,/,.,/,/
O=C(c1cc(-c2ccncc2)nc2ccc(Cl)cc12)N1CCN(Cc2ccc3c(c2)OCO3)CC1,.,.,.,.,.,.
SMILES,CRFR2-BP antag,H9c2 protect,CRFBP-R2 agonist,SKN-1 inh,H9c2 TAG inh,iPSC survival up
OCC[C@@H]1C[C@H](O)[C@@H](O)[C@]2(OCc3ccc(CO)cc32)O1,/,.,/,.,/,.
CN1CCN(C(=O)c2ccccc2NC(=O)c2cccc(Cl)c2)CC1,.,.,.,.,.,.
CCOc1ccc(S(=O)(=O)Nc2cccc(C(=O)N3CCN(c4ccccn4)CC3)c2)cc1,.,.,.,.,.,.
CCOC(=O)C1=CCC(c2ccccc2C(F)(F)F)N(S(=O)(=O)c2ccc(C)cc2)C1 (stereo unspecified),/,.,/,.,/,.
COc1cccc(C2=NN(C(C)=O)C(c3cccs3)C2)c1 (stereo unspecified),.,.,.,35.7,/,.
Cc1ccc(C)n1NC(=O)c1ccccc1O,80,.,.,.,/,.
COc1ccccc1CN1CCCC(C(=O)N(C)Cc2ccccc2)C1 (stereo unspecified),55,.,.,.,.,.
